{"source": "PubChem BioAssay AID651815", "about": "(National Center for Advancing Translational Sciences (NCATS), 2012)", "note": "In all, about 2,100 compounds went through this assay and about 1,100 (52%) were called active. Roughly 29% stayed inconclusive and do not appear here. The set was probably picked from earlier hits. This is one part of the list. Values without a mark were called inactive. Calls come from the whole dose curve; as a rule, active = well fitted inhibition curve with a large enough effect; inconclusive = small, poorly fitted or top-dose-only effect; inactive = no such curve, though single readings can be large or run the other way. % is set by controls: 0 for no effect and ±100 for the full control effect; potency is the fitted concentration of half-maximal effect.", "data": [{"molecular_target": "DNA dC->dU-editing enzyme APOBEC-3F (Homo sapiens) (UniProt Q8IUX4)", "sequence (Q8IUX4 whole entry, looked up)": "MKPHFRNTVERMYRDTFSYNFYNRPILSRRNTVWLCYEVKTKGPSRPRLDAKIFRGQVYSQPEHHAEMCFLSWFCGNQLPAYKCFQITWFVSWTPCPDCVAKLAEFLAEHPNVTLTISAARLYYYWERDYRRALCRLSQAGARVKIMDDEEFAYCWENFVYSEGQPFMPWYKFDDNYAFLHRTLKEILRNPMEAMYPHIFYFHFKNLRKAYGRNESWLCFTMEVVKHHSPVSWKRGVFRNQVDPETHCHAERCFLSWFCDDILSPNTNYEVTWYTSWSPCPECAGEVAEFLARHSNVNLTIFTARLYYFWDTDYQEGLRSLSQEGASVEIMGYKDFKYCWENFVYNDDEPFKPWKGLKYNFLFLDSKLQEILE", "assay": "qHTS for inhibitors of Vif-A3F interactions: Cherry picks counterscreen; note: nearly all actives have a fitted effect of over 65% in size", "details": "HeLa A3F-eYFP/Vif cells, eYFP fluorescence, 24 h; series mostly up to 46.1 µM; activity, negative = inhibitor: at the top concentration", "source_text": "The recent discovery and characterization of host restriction factors, which provide a potent defense to invading retroviruses, has provided new targets for antiviral drug development. APOBEC3G (A3G) and APOBEC3F (A3F) are potent cytidine deaminases that block HIV-1 replication; HIV-1 expresses the Vif protein, which counteracts A3G and A3F by binding to them and inducing their proteasomal degradation. The Vif-A3G and Vif-A3F interactions provide two potential targets for development of small molecules which can interfere with the ability of Vif to degrade A3G or A3F. […] To identify inhibitors that can interfere with Vif mediated degradation of A3G and A3F, we have developed Hela cell lines that stably express A3G or A3F tagged with eYFP at the C-terminal end (A3G-eYFP or A3F-eYFP, respectively) and Vif. In the absence of an inhibitor, Vif induces degradation of A3G-eYFP and A3F-eYFP, and the cells are not fluorescent. In the presence of an inhibitor, it is expected that Vif will be unable to degrade A3G-eYFP and/or A3F-eYFP, resulting in an increase in yellow fluorescence. In this counterscreen assay, Vif A3F was screened against the cherry picks ordered from the MLSMR. NIH Chemical Genomics Center [NCGC] NIH Molecular Libraries Probe Centers Network [MLPCN] MLPCN Grant: MH093245 Assay Submitter (PI): Vinay Pathak, National Cancer Institute\nA3F-Vif cells were harvested from T225 flask and resuspended in phenol free OPTI-MEM medium with 5% FBS. Then 5 uL of 140,000 cells/mL resuspended cells was dispensed into each well of low base Aurora COC 1,536-well plates (black walled, clear bottom) using a Multidrop Combi dispenser. After overnight culture at 37 deg C with 5% CO2, a total of 23 nL of compounds at 5 selected concentrations from the NPC or positive control (2 mM stock of MG132) in DMSO was transferred to each well of the assay plate using a pintool (Kalypsys, San Diego, CA), and the plates were further incubated at 37 deg C with 5% CO2 for 24 hours. After that, the plates were measured on Acumen Explorer (TTP Lab Tech). The fluorescence was detected by 488 nm/Ex and […].", "values": [{"smiles": "CCC(=Nc1ccccc1O)C1=C(O)CC(c2ccccc2)CC1=O", "note": "(configuration not stated)", "activity, negative = inhibitor": "-15.7% [at 36.9 µM]"}, {"smiles": "Cc1ccc(NC2=C(Cl)C(=O)N(C3CCCCC3)C2=O)cc1", "activity, negative = inhibitor": "-2.36%"}, {"smiles": "O=C1NC(=Nc2ccccc2Cl)S/C1=C\\c1cc([N+](=O)[O-])ccc1O", "activity, negative = inhibitor": "-9.23% [at 36.9 µM]"}, {"smiles": "CCOC(=O)C1=C(Cc2ccc(F)cc2)C(=O)c2ccccc2C1=O", "Potency": "16.4 µM (active)"}, {"smiles": "CC1(C)Cc2nc3sc4c(SCC(=O)NCc5ccco5)ncnc4c3cc2CO1", "Potency": "5.59 µM (active)"}, {"smiles": "CN1C2=CC=CC=CC2=[N+](C)C12C([N+](=O)[O-])=CC(=[N+]([O-])[O-])C=C2[N+](=O)[O-]", "note": "(configuration not stated)", "Potency": "12.5 µM (active)"}, {"smiles": "Cc1ccc(/C=C/c2ccc(N(C)C)cc2)[n+](C)c1", "Potency": "15.8 µM (active)"}, {"smiles": "O=[N+]([O-])c1ccc(/C=C/C2=NN(c3ccccc3)C(c3ccco3)C2)o1", "note": "(configuration not stated)", "Potency": "5.17 µM (active)"}, {"smiles": "CCOc1ncccc1C(=O)NCc1ccc(OC)cc1", "Potency": "8.86 µM (active)"}, {"smiles": "CCOC(=O)c1c(C)nc2sc(C(=O)Nc3ccc(OC)cc3)c(N)c2c1-c1ccc(OC)cc1", "Potency": "2.8 µM (active)"}, {"smiles": "Cc1cc(C)c2cc3c(N)c(C(=O)Nc4c(C)[nH]c(=O)[nH]c4=O)sc3nc2c1", "Potency": "18.4 µM (active)"}, {"smiles": "CCN(c1ccc(NC(=O)CCc2nc3sc4c(c3c(=O)[nH]2)CCCC4)cc1)C(C)C", "activity, negative = inhibitor": "-28.5%"}, {"smiles": "CCSc1nc2ccccc2n1C(=O)/C=C/c1ccc(OC)c(OC)c1", "Potency": "4.98 µM (active)"}, {"smiles": "Cc1cccc(-c2noc(-c3ccc(NCc4ccco4)c([N+](=O)[O-])c3)n2)c1", "Potency": "14.6 µM (active)"}, {"smiles": "COc1ccc(C(=O)c2sc3nc(-c4ccc(C)cc4)cc(C(F)(F)F)c3c2N)cc1", "Potency": "5.17 µM (active)"}, {"smiles": "NNC(=S)Nc1c(F)cc(F)cc1Br", "activity, negative = inhibitor": "-2.67%"}, {"smiles": "O=C(NC(=S)Nc1ccc(N2CCCCC2)c(Cl)c1)c1ccc2c(c1)OCCO2", "activity, negative = inhibitor": "-28.4%"}, {"smiles": "COc1ccc(-c2cc(-c3cccs3)nc3sc(C#N)c(N)c23)cc1", "activity, negative = inhibitor": "-19.5%"}, {"smiles": "Cc1noc(C)c1COc1ccc(C(=O)NNC(=O)c2ccccc2)cc1", "Potency": "4.98 µM (active)"}, {"smiles": "Cc1coc(NC(=O)CSc2nc(-c3ccncc3)cc(C(F)(F)F)c2C#N)n1", "Potency": "7.31 µM (active)"}, {"smiles": "O=C1CN(C(=O)c2cc(Br)c(Br)s2)c2ccccc2N1", "Potency": "6.27 µM (active)"}, {"smiles": "N#CC(C(=S)Nc1ccccc1)c1nc2ccccc2[nH]1", "note": "(configuration not stated)", "activity, negative = inhibitor": "-11.5%"}, {"smiles": "O=[N+]([O-])c1cc(O)c2ncccc2c1", "activity, negative = inhibitor": "-1.6% [at 36.9 µM]"}, {"smiles": "O=C(NCc1cccc(C(F)(F)F)c1)c1cccc2c1C(=O)c1ccc(N3CCC(Cc4ccccc4)CC3)cc1S2(=O)=O", "Potency": "18.4 µM (active)"}, {"smiles": "c1cc(SC2CCCCC2)cc(-c2nc3cnccn3c2NC2CCCCC2)c1", "activity, negative = inhibitor": "-24.5%"}, {"smiles": "O=C(N/N=C\\C=C\\c1ccc([N+](=O)[O-])o1)c1cccs1", "Potency": "15.8 µM (active)"}, {"smiles": "CN1C(=O)/C(=C/c2ccccc2OCc2ccc(F)cc2)N(C)C1=S", "activity, negative = inhibitor": "-14.7%"}, {"smiles": "CCOc1ccc(N/C=C/C(=O)c2cc(OC)c(OC)c(OC)c2)cc1", "Potency": "15.8 µM (active)"}, {"smiles": "O=C(O)c1ccccc1N/N=C/c1c(Sc2nnnn2-c2ccccc2)nc2ccccn2c1=O", "activity, negative = inhibitor": "31.2% [at 36.9 µM]"}, {"smiles": "CCc1sc(-c2cc3ccc(O)cc3oc2=O)nc1-c1ccc(C)cc1", "activity, negative = inhibitor": "37.3%"}, {"smiles": "CCS(=O)(=O)N1CCc2cc(C(=O)N3CCN(c4cccc(C(F)(F)F)c4)CC3)ccc21", "activity, negative = inhibitor": "-6.58%"}, {"smiles": "CCCCN1C(=O)C2Cc3c([nH]c4ccccc34)CN2C1=S", "note": "(configuration not stated)", "Potency": "15.8 µM (active)"}, {"smiles": "COc1cc(C(=O)N/N=C/C2CC=CCC2)cc(OC)c1OC", "note": "(configuration not stated)", "activity, negative = inhibitor": "-4.4% [at 36.9 µM]"}, {"smiles": "O=C1c2cccc3c([N+](=O)[O-])ccc(c23)C(=O)N1c1ccccn1", "activity, negative = inhibitor": "18.3%"}, {"smiles": "COc1cc(-c2noc(C)c2/C=C/c2ccc(OC(C)=O)cc2)cc(OC)c1OC", "Potency": "0.627 µM (active)"}, {"smiles": "CCCOc1ccccc1C1CC(=O)Nc2cc3c(cc21)OCO3", "note": "(configuration not stated)", "Potency": "3.96 µM (active)"}, {"smiles": "COc1cccc(NC(=O)c2oc3ccc(S(=O)(=O)N4CCC5(CC4)OCCO5)cc3c2C)c1", "Potency": "13 µM (active)"}, {"smiles": "COC(=O)CCS(=O)(=O)c1nc(-c2ccccc2)cc(C(F)(F)F)n1", "Potency": "12.5 µM (active)"}, {"smiles": "COc1cc(/C=C/C(=O)c2ccc3c(c2)OCCO3)cc(Br)c1OCC(=O)N(C)C", "Potency": "14 µM (active)"}, {"smiles": "CCOc1ccc(NC(=O)Cn2c(=O)n(Cc3ccc(C(=O)NCc4ccc(C)cc4)cc3)c(=O)c3ccccc32)cc1", "Potency": "14.6 µM (active)"}, {"smiles": "N#C/C(=C\\c1ccc(-c2ccc(F)cc2F)o1)c1nc2ccccc2[nH]1", "Potency": "20.6 µM (active)"}, {"smiles": "CN(C)c1ccc(/C=N/NC(=O)c2cc(-c3ccc4c(c3)OCO4)n[nH]2)cc1", "Potency": "15.8 µM (active)"}, {"smiles": "COc1ccc(S(=O)(=O)N2N=C(C)Oc3ccccc3C2=O)cc1", "Potency": "3.14 µM (active)"}, {"smiles": "CN1C2CCC1/C(=C\\c1ccccc1)C(=O)/C2=C\\c1ccccc1", "Potency": "15.8 µM (active)"}, {"smiles": "CCn1c(CNC(=O)c2cc(OC)c(OC)c(OC)c2)cc2cc(C)ccc21", "activity, negative = inhibitor": "13.7%"}, {"smiles": "O=C(CSc1nc2ccc(Nc3nc(N4CCOCC4)nc(N4CCOCC4)n3)cc2s1)Nc1ccccc1F", "Potency": "20.6 µM (active)"}, {"smiles": "COc1ccc2nc3ccccc3nc2c1NC(=O)c1ccc(Cl)cc1", "Potency": "23.1 µM (active)"}]}]}
